Source: PubChem BioAssay (NCI)
About 83,000 compounds went through this panel and 20% of them were active in at least one assay; those are over-represented in the sample as a whole.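 Growth was measured after 48 h exposure to one concentration of compound in 96-well plates. Values under 10 count as active.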 Calls of active or inactive are those of the source.

Each compound was assayed on HL-60(TB) leukemia (assay: NCI-60 one-dose screen, 48 h (100 = growth as untreated, 0 = no growth, -100 = all killed)). Conditions: 10 µM unless noted.
O=C1c2ccccc2-c2c1c1ccncc1c(=O)n2CCCn1ccnc1 was tested, and the growth was 35.7% (inactive). For Cc1cc(C)n(C(=O)CSc2nc3sc4c(c3c(=O)n2-c2ccccc2)CCCCC4)n1, the growth was 107% (inactive). COc1ccc(Oc2c(I)cc(CC(NC(C)=O)C(=O)O)cc2I)cc1 (stereo unspecified) was tested, and the growth was 86.3% (inactive). For COC(=O)C1OC1c1cc([N+](=O)[O-])ccc1OC (stereo unspecified), the growth was 99.1% (inactive). CCN(CC)CCOc1ccc(Nc2ncc3cc(-c4c(Cl)cccc4Cl)c(=O)n(CCOC)c3n2)cc1 was tested, and the growth was -19.2% (active). For O=c1c2cccc(Cl)c2sc2c(NCCCNCCO)nc3ccccc3c12, the growth was -17.8% (active). CCOC(=O)c1c(C)nc2ccccc2c1/C=C/c1ccc(F)cc1 was tested, and the growth was 85.7% (inactive). In the case of O=C1/C(=C\c2cccn2C(=O)c2ccccc2)c2ccccc2N1c1c(Cl)cccc1Cl, the growth was 9.37% (active). CC(CN1CCN(CCOCCO)CC1)CN1c2ccccc2Sc2ccc(Cl)cc21 (stereo unspecified) was tested, and the growth was 80.8% (inactive). CC(C)(O)C(=O)O was tested, and the growth was 103% (inactive). FC(F)(F)c1ccc2c(c1)n1cnnc1c1nncn21 was tested, and the growth was 104% (inactive). For COc1c(C)c2c(c(O)c1C/C=C(\C)CCC(=O)O)C(=O)OC2, the growth was 45.6% (inactive). CC1CCN(C(=O)CSc2nc3sc4c(c3c(=O)[nH]2)CCCC4)CC1 was tested, and the growth was 102% (inactive). With Nc1ccc2c(c1)C(=O)c1cc(Cl)c(Cl)cc1-2 the growth was 76.2% (inactive). COc1cccc(C(=O)NC(c2ccc(C)cc2)c2cc(Cl)c3cccnc3c2O)c1 (stereo unspecified) was tested, and the growth was 4.15% (active). In the case of Nc1ccccc1-c1cc2c(c3c1[nH]c1ccccc13)CCCCC2, the growth was 91.6% (inactive).
